22 molecules from PubChem BioAssay (EPA / NIEHS) can be followed below.

Records with an inconclusive call do not appear. Active and inactive are the calls of the source. How the source made its calls: active means hit-call score of the fitted dose curve at least 0.9, where 1 is the maximum; inconclusive means response in the unintended direction; inactive means score below 0.9.

One may read the AC50 as the concentration at which the activity in the assay is half-maximal.

The assay can be described thus: CCTE_Deisenroth_AIME_384WELL_CTox_Inactive: Cytotoxicity Assessment (CTOX) in CCTE's 384-well Estrogen Receptor Transactivation Assay without AIME metabolic competence (metabolism negative), Deisenroth Lab (AID 2284039).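 Further: cell viability via live-cell protease substrate cleaved to fluorescent probe; cells exposed 24 h to medium preincubated 2 h with alginate-water beads without S9.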 How it is done:
CCTE_Deisenroth_AIME_384WELL (AIME metabolism assay) is a cell-based, single-readout assay that uses VM7Luc4E2, a human mammary gland/breast cell line, with measurements taken at 24 hour after chemical dosing in a 384-well plate.CCTE_Deisenroth_AIME_384WELL_CTox_Inactive is one of four assay components measured or calculated from the CCTE_Deisenroth_AIME_384WELL assay. It is designed to make measurements of a protease substrate, a type of viability indicator, as detected with substrate cleavage to a fluorescent probe in living cells.CCTE_Deisenroth_AIME_384WELL_CTox_Inactive is a component of the CCTE_Deisenroth_AIME_384WELL assay that measures the effect of retroftting the VM7Luc ERTA assay with the Alginate Immobolization of Metabolic Enzymes (AIME) metabolism method. AIME is optimized to impart phase I hepatic metabolism using phenobarbital/beta-naphthoflavone induced hepatic S9 from male Sprague Dawley rats. Parent chemicals are incubated for 2 hours in the AIME assay prior to transfer to the VM7Luc ERTA assay plate. […] This endpoint evaluates cytotoxicity in metabolism negative mode. Using a type of flourescent probe in VM7Luc cells, loss-of-signal activity can be used to understand loss of viability. This assay endpoint, CCTE_Deisenroth_AIME_384WELL_CTox_Inactive, was analyzed with bidirectional fitting in the ERTA assay.
The AIME procedure consists of a preparative "pre-stamping" step using a barium chloride/poly-L-lysine (PLL) solution followed by "stamping" the lid in alginate-hepatic S9 (metabolism positive) or alginate-water (metabolism negative) to form microspheres. Once stamping is completed, the AIME lids are placed in duplicate microplates (metabolism positive or negative) containing chemical solutions and incubated for two hours to facilitate metabolic reactions. The conditioned medium, containing parent chemical or metabolites, is then transferred to the cell-based VM7Luc Estrogen Receptor Transactivation Assay (ERTA) for 24 hours. A typical experimental design tests a 10-point concentration series (0.002 - 200 uM) for 8 compounds (96-well format)1 or 32 compounds (384-well format)2 in single technical replicate. AIME assay controls include trans-stilbene (bioactivated control) and ethylparaben (bioinactivated control). ERTA assay plate controls include 17-beta estradiol (positive control) and DMSO (solvent control). Experiments typically comprise a minimum of four experimental replicates (n=4).
Regarding `CCCc1cc(=O)[nH]c(=S)[nH]1`, the molecule was called inactive.
Still for that read-out and setting: with `NCCO` the entry was “inactive”.
`CCNc1cccc(C)c1`: the call was inactive.
The same measure, in the same setting: with `Cc1ccc(C)c(O)c1C` the entry was “inactive”; with `CC1(C)NC(=O)NC1=O`, “inactive”; with `CC1=C(/C=C/C(C)=C/C=C/C(C)=C/CO)C(C)(C)CCC1`, “inactive”.
Take `CN1CCCC1=O`: the molecule was called inactive.
Still for that read-out and setting: with `C[C@]12C=CC(=O)C=C1CC[C@@H]1[C@@H]2C(=O)C[C@@]2(C)[C@H]1CC[C@]2(O)C(=O)CO` the entry was “inactive”.
The same measure, in the same setting: with `COCCOCCOC` the entry was “inactive”; with `Cc1cc(=O)[nH]c(=S)[nH]1`, “inactive”; with `Cc1cccc(C)c1O`, “inactive”.
Consider `CCOc1ccc2c(c1)C(C)=CC(C)(C)N2`, for which the call was inactive.
In the case of `CCCCCC(=O)O`, the call was inactive.
Consider `O=c1[nH]cc(F)c(=O)[nH]1`, for which the call was inactive.
With `C[Si]1(C)O[Si](C)(C)O[Si](C)(C)O[Si](C)(C)O1`, the molecule was classed as inactive.
On the same count and under the same terms, with `CCCCOC(=O)CCCCCCCCC(=O)OCCCC` the entry was “inactive”.
Take `Cc1cccc([N+](=O)[O-])c1C`: the molecule was called inactive.
Regarding `CCCCCCCCCCCCCCCCCC(=O)O`, the call was inactive.
For the molecule `CNCc1cc(F)ccc1Oc1ccc(Cl)c(Cl)c1`, the AC50 was 19.8 µM (active).
Regarding `C=CCc1ccc(O)c(OC)c1`, the outcome was inactive.
The same measure, in the same setting: then `Cc1ccc(N(C)C)cc1`, with “inactive”.
Turning to `O=c1c(O)c(-c2ccc(O)c(O)c2)oc2cc(O)cc(O)c12`, the half-maximal activity concentration (AC50) was 54.5 µM (active).
